Laboratory results reported in PubChem BioAssay AID588719 (Southern Research Specialized Biocontainment Screening …, 2011).
In all, about 1,500 compounds went through this assay and about 920 (61%) were called active. The set was probably picked from earlier hits. This is one part of the list. Potency and affinity values are given separately. A number with no mark means an inactive call. The rule behind the calls is not given here.

Test: Vero 76 cell cytotoxicity, dose response, cytotoxicity control for VEEV inhibitor project (AID 588719)
Conditions: Vero 76 cells viability, cytotoxicity counter-screen; series mostly up to 25 µM; viability: at the top concentration
In the case of Cc1ccc([C@H]2C[C@@H](O)[C@H](n3cc(COC(=O)c4ccccc4)nn3)CN2CC2CCCCC2)cc1, the “viability” value is reported as 75.4%. With COc1ccc(CN(C)[C@H]2C[C@H]3c4[nH]c5ccccc5c4CCN3C[C@H]2[C@H](C)O)cc1 the “viability” value was 70.5%. In the case of CCOC(=O)c1ccc(-c2ccc(/C=N/NC(=O)c3cncc(Br)c3)o2)cc1, the “viability” value is reported as 83.8%. For Cc1cc(N/N=C/c2ccc3c(c2)OCO3)nc2ccccc12, the “viability” value was 78.2%. In the case of CCCc1ccc(-c2cc(C(=O)NCCc3ccc(S(N)(=O)=O)cc3)c3ccccc3n2)cc1, the “viability” value is reported as 85%. For CC(=O)Nc1ccc(CCNC(=O)c2ccc3ccccc3c2O)cc1, the “viability” value was 86.4%. In the case of CC(C)Oc1ccccc1-c1cc(C(=O)N/N=C/c2cccnc2)c2ccccc2n1, the “viability” value is reported as 84.6%. With CN(C)c1nc(OCCOC(=O)COc2ccc(Cl)cc2Cl)nc(N(C)C)n1 the “viability” value was 91.9%. With COc1ccc(CCNC(=O)c2cc3c(=O)n4cccc(C)c4nc3n(CCCN3CCOCC3)c2=N)cc1 the “viability” value was 88.7%. In the case of O=C(CCNC(=O)c1ccc(Cl)cc1)NC1CCCc2ccccc21 (configuration not stated), the “viability” value is reported as 73.9%. In the case of CCOc1ccccc1N1CCN(Cc2cn[nH]c2-c2ccc(F)cc2)CC1, the “viability” value is reported as 75.2%. In the case of COc1cccc2sc(N(CCCN(C)C)C(=O)c3ccc(S(=O)(=O)N4CCCc5ccccc54)cc3)nc12, the “viability” value is reported as 72.7%. With Cc1nc(SCC(=O)Nc2ccccc2Cl)c2c(C)c(C)sc2n1 the “viability” value was 98.1%. For CN(C)CC(O)COc1ccc(C(C)(C)c2ccc(OCC(O)CN(C)C)cc2)cc1 (configuration not stated), the “viability” value was 75.6%. With Cc1ccc(CCNc2ccc3ccccc3c2)cn1 the “viability” value was 88.9%. For CC(C)Cc1nc2oc3c(NCC(C)O)ncnc3c2c2c1CCCC2 (configuration not stated), the “viability” value was 91.7%. For Cc1cc(C(C)(C)C)cc(C)c1CCNC(=O)c1ccc[n+]([O-])c1, the “viability” value was 79.1%. With CCN(CC(=O)Nc1ccc(NC(C)=O)cc1)C(=O)c1cc2c(s1)CCCC2 the “viability” value was 88.5%. In the case of CCOC(=O)Cn1c(-c2nonc2NC(=O)c2ccccc2F)nc2ccccc21, the “viability” value is reported as 59.9%. With CCOC(=O)c1ccccc1NC(=O)CSc1nc2ccccc2c(=O)n1CCCN1CCOCC1 the “viability” value was 76%. For S=c1[nH]nc(-c2ccccn2)n1/N=C/c1ccc(-c2ccccc2Cl)o1, the “viability” value was 90.6%. In the case of COc1ccc(CCNC(=O)c2cc3c(=O)n4ccccc4nc3n(Cc3ccco3)c2=N)cc1OC, the “viability” value is reported as 87.9%. With CCOc1ccc(CCNC(=O)CCc2nc3ccccc3[nH]2)cc1OCC the “viability” value was 96.8%. With COc1ccc([C@H]2C[C@H](n3cc(-c4ccc(F)cc4)nn3)[C@@H](O)CN2C(=O)C2CCCCC2)cc1 the “viability” value was 78.2%. In the case of Fc1ccc(C2c3[nH]c4ccccc4c3CCN2Cc2cccn2-c2ncccn2)cc1 (configuration not stated), the “viability” value is reported as 71.8%. For COc1ccc(C2c3[nH]c4ccccc4c3CCN2Cc2ccoc2)c(F)c1 (configuration not stated), the “viability” value was 73.6%. For O=C(CCNC(=O)c1ccc(Br)cc1)NC1CCCc2ccccc21 (configuration not stated), the “viability” value was 76.6%. In the case of CN1CCC(N(C)S(=O)(=O)c2ccc(NC(=O)COc3ccc(Cl)cc3)cc2)CC1, the “viability” value is reported as 76.2%. For CCN1CCN(c2sc(S(C)(=O)=O)nc2S(=O)(=O)c2ccc(C)cc2)CC1, the “viability” value was 72%. In the case of O=C1[C@H]2[C@@H](c3ccccc3)N[C@]3(CCCN(Cc4ccc(Br)cc4)C3=O)[C@H]2C(=O)N1Cc1ccccc1, the “viability” value is reported as 71%. With CCOC(=O)NC(C(Cl)(Cl)Cl)S(=O)(=O)c1ccccc1 (configuration not stated) the “viability” value was 93.7%. With Nc1ccc2nc(-c3cccc(-c4nc5ccc(N)cc5[nH]4)c3)[nH]c2c1 the “viability” value was 97.4%. In the case of O=C(COC(=O)c1ccc(Br)o1)Nc1cccc(S(=O)(=O)N2CCOCC2)c1, the “viability” value is reported as 102%. For O=C(COC(=O)Cc1ccc(S(=O)(=O)N2CCOCC2)s1)Nc1ccccc1Cl, the “viability” value was 93.2%. For CC1(C)CC2(OC2c2ccccc2[N+](=O)[O-])C(=O)c2ccccc21 (configuration not stated), the “viability” value was 84%. In the case of [O-][n+]1c(/C=C/c2ccccc2)ccc2ccccc21, the “viability” value is reported as 70.4%. For CCOC(=O)C(=Cc1ccc(-c2ccsc2C(=O)OC)o1)C(=O)OCC, the “viability” value was 77.6%. For CCOC(=O)C(=Cc1ccc(-n2ccnc2)cc1)C(=O)OCC, the “viability” value was 70.7%. With O=C(O)C1CCN(C(=O)c2cc(F)cc3c2OCOC3)CC1 the “viability” value was 93%. For Cc1ccc2c(c1)CCCN2S(=O)(=O)c1cccc(C(=O)Nc2ccccc2C(=O)O)c1, the “viability” value was 76.5%. With O=C(O)C1CC=CCC1C(=O)Nc1ccc(S(=O)(=O)N2CCCc3ccccc32)cc1 (configuration not stated) the “viability” value was 83.6%. In the case of Cc1cc2c(c(/C=C/C(=O)c3ccccc3)c1)OC1(C=C2)Oc2ccccc2C(=O)N1C (configuration not stated), the “viability” value is reported as 73.6%. With CN(C)CCNC(=O)c1onc(CSc2ccc(F)c(F)c2)c1C(=O)NCCN(C)C the “viability” value was 87.3%. With O=C(Oc1ccc2ccccc2c1Cl)N1CCCC1 the “viability” value was 81.7%. In the case of C=CCn1c(SCC(=O)NC23CC4CC(CC(C4)C2)C3)nc(O)cc1=O, the “viability” value is reported as 99.3%. For O=C(NCc1cccnc1)c1ccc(NS(=O)(=O)c2cccc([N+](=O)[O-])c2)cc1, the “viability” value was 102%. With Fc1ccccc1CSc1ncnc2c1ncn2C1CCCO1 (configuration not stated) the “viability” value was 71.9%. In the case of N#C/C(=C\c1c(Oc2ccccc2Cl)nc2ccccn2c1=O)C(=O)NC1CCS(=O)(=O)C1 (configuration not stated), the “viability” value is reported as 96.4%. In the case of COc1cccc2c1C(=O)c1c(O)c3c(c(O)c1C2=O)C[C@@](O)(C(=O)CO)C[C@@H]3OC1CC(N)C(O)C(C)O1 (some centres not stated), the “viability” value is reported as 55.7%. In the case of Cc1cccc(CS(=O)(=O)c2ncc(Cl)c(C(=O)Nc3ccc(F)cc3)n2)c1, the “viability” value is reported as 91.9%. In the case of c1ccc2c3c([nH]c2c1)C1(CCNCC1)NCC3, the “viability” value is reported as 84.9%. With CC[C@@H](C)[C@H](NC(=O)OC(C)(C)C)c1nnc(S(=O)(=O)Cc2cc(C)ccc2C)o1 the “viability” value was 78.4%. In the case of CC(=O)Nc1nnc(SCC(=O)c2ccc3c(c2)Cc2ccccc2-3)s1, the “viability” value is reported as 83.6%. For CCC(=O)Nc1nnc(SCC(=O)c2ccc3c(c2)Cc2ccccc2-3)s1, the “viability” value was 88.4%. For Cc1cc(C)n(-c2nc(N(c3ccccc3)c3ccccc3)nc(-n3nc(C)cc3C)n2)n1, the “viability” value was 89.2%. For CCOC(=O)c1c[nH]n2c(=O)cc(C)nc12, the “viability” value was 99.5%. With O=C(CCS(=O)(=O)c1ccccc1)Nc1nnc(C(F)(F)F)s1 the “viability” value was 80.7%. For Cc1ccc(CSCC(=O)Nc2ccccc2C(=O)O)cc1, the “viability” value was 71.7%. In the case of CC(C)CCn1nnnc1CN1CCN(c2ccccc2)CC1, the “viability” value is reported as 103%. With C/C=C/c1cc(CN2CCN(c3ccccc3)CC2)c(O)c(OC)c1 the “viability” value was 85.8%. In the case of CC(=O)OCC1CC(COC(C)=O)C(COC(C)=O)CC1COC(C)=O (configuration not stated), the “viability” value is reported as 93.2%. With S=c1[nH]nc(-c2cccc(Cl)c2)n1/N=C/c1ccc(-c2ccccc2Br)o1 the “viability” value was 95.2%.
